Assay results: publication PMC13494018
Values without a mark were called inactive. The rule behind the calls is not given here.

B1: d4r3_design_ppi_139_dldesign_0_cycle1_af2pred (protein)
chain: SMMDEVAKKREKKLIEESTAAAKAALAEAKAIAAGADTPENRAARAAAAEKAIANARIAGGALGKEEGEKLVSEVEAAVKA
B2: d4r2_design_ppi_171_dldesign_0_cycle1_af2pred (protein)
chain: ANEAEAEKYYAEGEQKMILGDTAYEMGKKKGPIFYKIAAEEYKEAAELYKEAAKLASPEKAKEYKEKAKEAEEKSKEAKKKGEE
B3: d4r2_design_ppi_363_dldesign_0_cycle1_af2pred (protein)
chain: GLAEAEKKQKELEEKSTKEYIEKVIKESKKKAKELKKKGEEAKKYAEKIEAEVEKAEKATLDEAIEYTSKARKLVEEAEKKL
B4: d4r2_design_ppi_363_dldesign_0_cycle0_af2pred (protein)
chain: SLEEAKKSQEELQKKSTEKWLETQIKEAEKKAKEFKSLGEEAKKKAEEILKEVEKAKASTPEEGLEHAAKAAKIIEEAEKKL
B5: d4r3_design_ppi_205_dldesign_0_cycle1_af2pred (protein)
chain: DLDAKAQALLDQAKEALAQMQATAADTVAYLSQATDAKYYARKAAKLDPKFKPQADALIAQLDAALAAAKAAYQAAKAAAA
B6: d4r2_design_ppi_310_dldesign_0_cycle1_af2pred (protein)
chain: AVEKALKIIEETEKEAKEAFEKNPETGLAIAKATYRTAEHLGSKLNKEDAEKLKKKGKEYLEEFEKRYKEKKKELEE
B7: d4r3_design_ppi_107_dldesign_0_cycle1_af2pred (protein)
chain: SAAAKEAAEKQEGRFEADLYEVKAKNAAEKYKDDKKKQAEVLEKIAEEAKKKAKEASPVIAKGYKEGAKVAEKLAKEAKKEA
B8: d4r2_design_ppi_378_dldesign_0_cycle0_af2pred (protein)
chain: MEEERQKKAEEELKKAKEAVEEGIKYAKEGNIMEANAKLSEARVHAEKAKKLDPETGKEIEKLVEEARKKIKEIAEK
B9: d4r2_design_ppi_226_dldesign_0_cycle1_af2pred (protein)
chain: MELEKKAKEVAKEAKEKAEEAEKAAEEILKKKKAIKEAGTLYSASERFKQVAEAAELDPSKAEEGRKVMERLKERAEKAVKEAE
B10: d4r3_design_ppi_53_dldesign_0_cycle1_af2pred (protein)
chain: MDPEVTKKKEAEVEAAGDVKLEGIKYLEEAKKLAKEDKEKGRKLLEEAAKEFKERAKEYEKEGKKIAARYAKEEAKKLEELAKEL
B11: d4r3_design_ppi_239_dldesign_0_cycle0_af2pred (protein)
chain: EEKAKEAEKKSKEYREKARELAEDVRNPELGRERAREEGKKTEEEIEAWLAEKAKEAQELRQESAEYDAKAIILK
B12: d4r2_design_ppi_319_dldesign_0_cycle0_af2pred (protein)
chain: EEEEKESERLAEEARRAAEEARRRIREAAERSAEAAREALEEARRRMEELIKEAKKHKKAYAVAAGEAERVLHFGEAALARREAAE
B13: d4r2_design_ppi_419_dldesign_0_cycle0_af2pred (protein)
chain: DEEKEELKKKIEEAKKKVEEAKKLAEKTSEEVKKLTKEAETEIALAEGYLDNGAAIELAKKKAEEGLKLADEALKLAEKILKEKE
B14: d4r3_design_ppi_225_dldesign_0_cycle1_af2pred (protein)
chain: AADAALAAAAAEELAKARSLATEALLYAKKGKVEEAKKLLEEAEKALKKAEELAAAASPEVQARAKKAIEGVKKKIEEAKKAIKEK
B15: d4r2_design_ppi_477_dldesign_0_cycle0_af2pred (protein)
chain: EEEKKEKLKKERHELASELARLASLADALGDKELAEKAEKAMELLALDPEKGKEAAKEVKEAAKKRLAAAKAAAA
B16: d4r2_design_ppi_460_dldesign_0_cycle0_af2pred (protein)
chain: EELKKLTEEALKKAEEAEKKAKELIKEGKTTPLVKKALEAAEKAEAASISPERALEYAKKAEELYKKAIEEIK
B17: d4r2_design_ppi_327_dldesign_0_cycle1_af2pred (protein)
chain: DETVIQAKATIESAKERAEHIKKAIKEKPKTKEELKKAKKILEELEKKAEEAYKKAGEAVKEEYEKAKKAIKEAKKEAEKNLK
B18: d4r3_design_ppi_140_dldesign_0_cycle0_af2pred (protein)
chain: ATEEQKLKAEAAALGGLYVFSPEGGKRRLERIKEELEEEAERYKEENPEKGPEYEKELREKFETLKELMEKEAAEIKA
B19: d4r2_design_ppi_295_dldesign_0_cycle1_af2pred (protein)
chain: MAEEAAKAVKNRAERLAKEFPEAAPVMKAVAEEAKKKLEEAKGKSPTEIANVAQDYQAEATAKYAEVKRETEKKLAA
B20: d4r3_design_ppi_225_dldesign_0_cycle0_af2pred (protein)
chain: AEDAALAKQAAAKLAEARQKANEALQYAKNGNVEEAKKSLEEAKAALAEAKALAAKASPETQAKAQKALDGVEKRIAEAEKAIKEK
B21: d4r3_design_ppi_205_dldesign_0_cycle0_af2pred (protein)
chain: SKEEKVKEYLEKAKEALEKMKETAADATAMNANYTEAKYYADKAAKESEEFKEEAEKLKEEAKKAYKEAAAKYAAAKAAAA
B22: d4r2_design_ppi_271_dldesign_0_cycle0_af2pred (protein)
chain: MTKEELEKLKKEVEEAEKLAQEVLKIDKESGEEILKLVTKAKGYAEFAEDALELGSQKAAESFAKKAKEYVKKAEKLAKETLAKAA
B23: d4r2_design_ppi_339_dldesign_0_cycle1_af2pred (protein)
chain: GESTEKAKKIYEEIKKKAEEYKKKAKEAAELLVEKGEEGGKKLKEIEEEAAKELPEVSFQVKAYINTLKEEAEKRRKEKEA
B24: d4r2_design_ppi_335_dldesign_0_cycle1_af2pred (protein)
chain: GAVTEALDKVLELSEKAIELAEKALKAAKEDKEEAKKYLEKAREKVKEAEKLAKESGSKAGKSIARNTKEYVEKKEKEIKEII
B25: d4r2_design_ppi_226_dldesign_0_cycle0_af2pred (protein)
chain: SELEEEAKKVAEEARELAKEAEEAAEKILKEKNNLKEAGTLYAQSAQAKQAAEAVELNPEKAEEARERLKKAKERMKEAVKKAE
B26: d4r2_design_ppi_407_dldesign_0_cycle1_af2pred (protein)
chain: SEEAKIKAKQYTSSLFTKAYLKASPETAPKIEEALEKAFEAIDKSFDEAIAVMKELAELPEAKEEAEKAEKFVAEQKK
B27: d4r2_design_ppi_407_dldesign_0_cycle0_af2pred (protein)
chain: MEEKKNKAKQFAFSEFMKAAAAAPPELRPKIEEAMDKTLEALDESFDKAIKVAEEVAKLPIAKKYAEKAKKFIEEQKK
B28: d4r2_design_ppi_432_dldesign_0_cycle1_af2pred (protein)
chain: EEEEKKKAEEEAKKVAELALKDPEAGAKAAKEMLPWSAEGLEALAKALAEAAKKAAKEDPEKAEKIKKVYNDAASAALRAEAKEERKA
B29: d4r3_design_ppi_39_dldesign_0_cycle0_af2pred (protein)
chain: DYEKKLKEEMEKYKKEAEKAAADPGAMYQKVLEGKAAADGIVNIAKEEAEEKGDEELKKKAEEAKKKAEEAIKEMKAKADAAAAA
B30: d4r2_design_ppi_327_dldesign_0_cycle0_af2pred (protein)
chain: SQEVIQAKGKIQAAKEQAEAMKEAIEKKPKSPEELERALERLKRLEEEAKEAAKKAGEEVKEEYEEAKKAIEEAKKAAEENRK
B31: d4r2_design_ppi_190_dldesign_0_cycle1_af2pred (protein)
chain: MEVEKTAKEAVEAVKAKSPKAAPKMEEAKKAAIEAAKLGKKEEALELLTKAKKAAEAGNVAEAIAYANEAIWLGEKLKK
B32: d4r3_design_ppi_206_dldesign_0_cycle1_af2pred (protein)
chain: SPEERELAARAQEEAALAKGMKIVVKNNPKSEKAIKDAEETAKEALEAAERIEKLENPTPEAKAAAERARKEAEELLKEVKKAK
B33: d4r2_design_ppi_335_dldesign_0_cycle0_af2pred (protein)
chain: SKVTEDQDKIIELSNKAVEKAEKALEAAKKDKEEAKKYLEEAEKLVEEAEKLAKESGSKAGRAIARNTKEYLEKKKKEIEELL
B34: d4r3_design_ppi_32_dldesign_0_cycle1_af2pred (protein)
chain: AEEKAKEAKELAEKAKKTAKEAKELGDEEAAKLAEEGAKDAEEASKIFESGASPAEQADAMAKYRSGKAYNDLAEKRIKEKKK
B35: d4r3_design_ppi_43_dldesign_0_cycle1_af2pred (protein)
chain: SLIEEMKKELEELVKKAEAASPAEAPWYAQEARSYGKYYSEKVEKEGNPEEAKKAKEIAEKLSEEARKIAEKKR
B36: d4r2_design_ppi_432_dldesign_0_cycle0_af2pred (protein)
chain: AEEELKEAERKAKEVAKLAMEDPEAGAKEAEKMSEGSAEALEALAKELKKAAKEAEKEDKEKAEKIKKIYNKAAAAALRAEALADNAA
B37: d4r3_design_ppi_27_dldesign_0_cycle1_af2pred (protein)
chain: AEEKAKRMEKKAKEIAEEAKELKKNAPKLDPEEAEKKARLLLGRAEGLLEQAKFGGLPEKVEKAAKEAVKAAKEALKVAKELKEK
B38: d4r3_design_ppi_187_dldesign_0_cycle1_af2pred (protein)
chain: SEEKEEGEIYVKHAKLAIEAGKEEKEAGDYKSAIALAKTAIKEAKRAIENPDEEAKKKGKEKLKEAEKALEEIEKALKEAEEK

Molecular target: VTCN1, Q7Z7D3
Sequence (Q7Z7D3 whole entry): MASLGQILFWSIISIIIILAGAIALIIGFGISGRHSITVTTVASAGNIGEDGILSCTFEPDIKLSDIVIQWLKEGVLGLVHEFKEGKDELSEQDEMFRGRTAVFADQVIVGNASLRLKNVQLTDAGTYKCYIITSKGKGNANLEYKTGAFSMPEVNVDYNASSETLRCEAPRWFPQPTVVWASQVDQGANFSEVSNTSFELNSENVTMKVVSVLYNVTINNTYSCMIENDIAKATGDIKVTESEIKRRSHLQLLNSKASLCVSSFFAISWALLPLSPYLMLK

Row | Binder | binding in a display sort
1 | B1 | not found
2 | B2 | not found
3 | B3 | not found
4 | B4 | not found
5 | B5 | not found
6 | B6 | not found
7 | B7 | not found
8 | B8 | not found
9 | B9 | not found
10 | B10 | not found
11 | B11 | not found
12 | B12 | not found
13 | B13 | not found
14 | B14 | not found
15 | B15 | not found
16 | B16 | not found
17 | B17 | not found
18 | B18 | not found
19 | B19 | not found

Row | Binder | binding in a display sort
20 | B20 | not found
21 | B21 | not found
22 | B22 | not found
23 | B23 | not found
24 | B24 | not found
25 | B25 | not found
26 | B26 | not found
27 | B27 | not found
28 | B28 | not found
29 | B29 | not found
30 | B30 | not found
31 | B31 | not found
32 | B32 | not found
33 | B33 | not found
34 | B34 | not found
35 | B35 | not found
36 | B36 | not found
37 | B37 | not found
38 | B38 | not found
